# Whole data set: some 110,000 compounds, median “z-score” near -0.1, cut for the highest 2% near 2. Shown is part of a subset that was picked to be rich in the highest values. Calls of active or inactive are those of the source.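 The calls were made as follows: active = z-score in the third read window above 3 or below -3; inactive = the rest.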
# Target: Metabotropic glutamate receptor 8 (Rattus norvegicus) (UniProt P70579)
# Experiment: mGluR8 Gi/Go-coupled signaling modulation – cell-based, rat, thallium flux, HTS, primary screen (AID 488969)
# Settings: HEK293 rat mGluR8, GIRK (G protein-gated inwardly rectifying potassium channel) thallium flux, FluoZin2; at 10 µM; stronger effect = higher value; submaximal glutamate (EC20) added with thallium
# Chain of Metabotropic glutamate receptor 8 (Rattus norvegicus) (P70579 whole entry, looked up): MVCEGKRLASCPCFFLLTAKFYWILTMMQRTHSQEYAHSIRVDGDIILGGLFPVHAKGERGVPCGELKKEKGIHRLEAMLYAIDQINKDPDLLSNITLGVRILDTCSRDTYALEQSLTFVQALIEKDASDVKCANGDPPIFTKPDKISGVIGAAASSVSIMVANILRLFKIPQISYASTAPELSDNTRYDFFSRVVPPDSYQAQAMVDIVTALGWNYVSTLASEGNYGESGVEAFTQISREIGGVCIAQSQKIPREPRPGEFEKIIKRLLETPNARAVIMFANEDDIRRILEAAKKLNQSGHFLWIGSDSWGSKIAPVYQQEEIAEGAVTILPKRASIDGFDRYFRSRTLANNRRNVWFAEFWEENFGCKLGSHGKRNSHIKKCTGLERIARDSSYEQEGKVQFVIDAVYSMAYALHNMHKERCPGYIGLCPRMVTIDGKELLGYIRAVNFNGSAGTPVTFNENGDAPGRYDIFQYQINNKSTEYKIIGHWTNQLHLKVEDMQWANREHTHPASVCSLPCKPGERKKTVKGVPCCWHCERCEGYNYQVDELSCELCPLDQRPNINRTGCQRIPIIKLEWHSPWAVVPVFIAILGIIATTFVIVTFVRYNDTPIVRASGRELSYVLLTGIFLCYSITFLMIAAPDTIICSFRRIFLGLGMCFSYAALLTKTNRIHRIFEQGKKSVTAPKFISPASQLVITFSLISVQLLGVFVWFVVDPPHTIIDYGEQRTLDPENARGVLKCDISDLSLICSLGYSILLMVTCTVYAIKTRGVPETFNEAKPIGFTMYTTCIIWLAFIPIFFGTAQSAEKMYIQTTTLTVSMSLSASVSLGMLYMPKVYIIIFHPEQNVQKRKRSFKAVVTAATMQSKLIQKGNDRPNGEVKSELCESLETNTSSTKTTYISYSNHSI
row,Structure (SMILES),z-score
1,COC(=O)c1ccc(NC(=S)NC2CCCCC2)cc1,0.1
2,CC(=O)Nc1ccc(C(=O)N/N=C/c2cccnc2)cc1,-0.709
3,O=C(N/N=C/c1ccc(O)cc1)/C(=C/c1ccccc1)CCO,-0.0513
4,Cn1nc(C(=O)NCc2ccccn2)c2ccccc2c1=O,-0.406
5,CC1Oc2ccccc2C=C1/C=N/NC(=O)c1ccccc1 (stereo not drawn),1.9
6,O=C(CCC(=O)c1ccc(Oc2ccccc2)cc1)Nc1ccc(Cl)cc1Cl,0.0353
7,O=C(Nc1cccc(Cl)c1)Nc1nccs1,10.2 (active)
8,O=C(Nc1ccc(Cl)cc1)Nc1ccccc1C(=O)NCc1ccco1,-0.534
9,FC(F)Sc1ccc(-n2cc(-c3ccccc3)[n+]3c2CCC3)cc1,-0.0431
10,CS(=O)(=O)N(CC(=O)NCc1ccco1)c1ccc(Cl)c(C(F)(F)F)c1,4.31 (active)
11,O=C(CSc1ccccc1)Nc1ccc(N2CCOCC2)cc1,0.00596
12,O=C(CSc1ccc2ccccc2c1)NCc1cccs1,0.0417
13,Cc1cccc(C(=O)NC(=S)NNC(=O)Cc2ccccc2)c1,1.8
14,CCOc1ccc(N(CC(=O)NN=C2CCN(C)CC2)S(C)(=O)=O)cc1,-0.0704
15,Cc1ccc(NC(=O)c2ccc(CSc3nnnn3C)cc2)cc1,-0.174
16,CC(=O)c1ccc(Cc2ncc(C(F)(F)F)cc2Cl)s1,-0.823
17,O=C(Nc1ccccc1)N1CCN(c2ccc(F)cc2)CC1,0.147
18,CC(C)c1ccc(-c2noc(C3CCCN(S(C)(=O)=O)C3)n2)cc1 (stereo not drawn),5.82 (active)
19,CCOC(=O)c1c(NC(=O)CNCCOC)sc2c1CCCC2,-1.06
20,O=C1CCCCC(=O)c2ccccc2N1,2.21
21,Cc1ccc(-c2nnn(CC(=O)NCc3ccccc3)n2)c(-n2cnnn2)c1,-0.255
22,CC(C)OCC(O)CCc1n[nH]c(=S)n1-c1ccccc1 (stereo not drawn),-0.224

row,Structure (SMILES),z-score
1,COCCC(=O)NC12CC3CC(CC(C3)C1)C2,-0.301
2,CCOC(=O)Nc1ccc2c(c1)Nc1ccccc1S2,-0.571
3,CCOc1ccc(Nc2ncnc3c2cnn3Cc2ccccc2)cc1,2.26
4,COCCNC(=S)NNC(=O)c1ccco1,0.195
5,COc1ccc(S(=O)(=O)Nc2ccccc2C(=O)NCc2ccco2)cc1,-0.614
6,Cc1ccc(-c2cnc(SCC(=O)N3CCCc4ccccc43)n2C)cc1,-0.31
7,COC(=O)C1C2C=CC3(CN(C4CCCC4)C(=O)C13)O2 (stereo not drawn),-1.65
8,Cc1cc(C(=O)OCC(=O)Nc2ccc(F)cc2)c(C)o1,2.45
9,O=c1c(C(c2ccccc2)c2c(O)sc3ccccc3c2=O)c(O)sc2ccccc12,7.03 (active)
10,Cc1nc(N)nc(OCC(F)(F)C(F)F)c1Br,-0.145
11,CCN1/C(=C2/OC(=S)N(C)C2=O)Sc2ccccc21,1.02
12,O=C(Nc1ncc(C(F)(F)F)cc1Cl)C1COc2ccccc2O1 (stereo not drawn),-0.304
13,CCN(C(=O)C1CCN(S(=O)(=O)c2cccc3nonc23)CC1)c1ccccc1,-0.39
14,CNC(=S)N=Nc1c(O)[nH]c2ccc(C(C)C)cc12,5.56 (active)
15,CCc1cc2c(N[C@@H](C)C(=O)O)ncnc2s1,0.00833
16,Cc1ccc(SCc2cc(-c3ccc(Cl)cc3)on2)cc1,0.048
17,Cc1cccnc1NC(=O)C1CCCN(S(=O)(=O)c2ccc3c(c2)oc(=O)n3C)C1 (stereo not drawn),0.166
18,Cc1cc(C)cc(NS(=O)(=O)c2ccc3oc(=O)ccc3c2)c1,2.23
19,Cc1ccc(C2C(C#N)=C(N)Oc3n[nH]c(-c4ccccc4)c32)o1 (stereo not drawn),-0.499
20,O=C(O)C1CCCCC1C(=O)NCc1cn2ccccc2n1 (stereo not drawn),-0.352
21,O=C(NC(=S)NC(=O)c1ccccc1F)c1ccccc1F,0.339
22,O=[N+]([O-])c1ccc(NC(=S)NCCc2ccccc2)cc1,2.91

row,Structure (SMILES),z-score
1,Cc1cc(C)c2c(=O)n(CC(=O)N3CCC(N4CCCCC4)CC3)sc2n1,-0.421
2,Cc1ccc(C)c(NC(=O)Cc2csc(-c3ccccc3)n2)c1,-0.0885
3,Cc1cccc2c(=O)cc(C)n(CC(=O)N3CCCCC3)c12,3.39 (active)
4,Cc1cccnc1NC(=S)NC(=O)c1cncc(Br)c1,-0.14
5,Cn1c(=O)cc(OCCCC(=O)Nc2ccc3c(c2)OCCO3)c2ccccc21,-0.101
6,CCOC(=O)c1ccc(NC(=O)C2=C(C)Nc3nc(CCCO)nn3C2c2cccc(C)c2)cc1 (stereo not drawn),0.0656
7,O=C(Nc1ccc(Cl)cn1)c1cccc(F)c1,0.192
8,COc1ccccc1-n1c(=O)[nH]c2c(C(N)=O)nc(C3CCCCC3)nc21,-0.356
9,CN(C)C(=O)CSc1cccc2cccnc12,7 (active)
10,CCCC1COC(Cn2cncn2)(c2ccc(C)cc2)O1 (stereo not drawn),10.6 (active)
11,COc1cc2c(cc1NC(=O)CSc1ccccc1)oc1ccccc12,-0.258
12,CCOc1ccc(NC(=O)NC23CC4CC(CC(C4)C2)C3)cc1,4.76 (active)
13,Cc1csc(NC(=O)Cc2c[nH]c3ccccc23)n1,-0.137
14,Clc1ccc(OCc2cc(-c3ccccc3)no2)cc1Cl,-0.0469
15,CC(=O)c1cccc(NC(=S)NC2CC2)c1,-0.023
16,CCn1c(SCc2nc(-c3ccccc3)no2)nnc1-c1cccs1,1.84
17,O=C(c1cccc(F)c1)N1CCc2ccccc21,-0.134
18,O=C(Nc1ccccc1Oc1ccccc1)c1ccccc1F,-0.161
19,CCc1ccc(NC(=O)COn2nnc3ccc(S(=O)(=O)N(C)C)cc32)cc1,-0.27
20,CCn1c(-c2ccc(-c3ccccc3)cc2)c[nH]c1=S,3.86 (active)
21,CC1=C(C(=O)Nc2ccccc2)C(c2ccco2)C(C#N)=C(SCC(=O)Nc2cccc(C)c2C)N1 (stereo not drawn),0.693
22,Cc1ccc(/C=N/c2sc3c(c2C#N)CCCCC3)o1,-0.0448

row,Structure (SMILES),z-score
1,O=C(O)CCCN1C(=O)/C(=C/c2ccc(-c3nc4ccccc4s3)o2)SC1=S,0.773
2,COc1ccc(/C=C2\NC(=S)N(CC3CCCO3)C2=O)c(OC)c1C (stereo not drawn),2.32
3,CC1=CC(C)(C)n2c(O)c(N=NC(N)=S)c3cc(C)cc1c32,1.04
4,CC(C)OC(=O)c1cccnc1N1CCN(c2ccc(F)cc2)CC1,-0.216
5,COC(=O)NCc1ccc(S(=O)(=O)N2CCOCC2)cc1,0.235
6,CCOC(=O)c1ccccc1N1C(=O)CSC1=S,-0.0781
7,COc1ccc(CNC(=O)C2CCN(c3nccs3)CC2)cc1,-0.318
8,CC(C)=NNc1nc(-c2ccccc2)cs1,-0.203
9,O=C(NC1CCCCC1)N(Cc1nc2ccccc2c(=O)[nH]1)C1CCCC1,0.129
10,CCN(CC)S(=O)(=O)c1cccc(S(=O)(=O)N2CCCCC2)c1,-0.121
11,COc1cccc(NC(=O)NCCCSC2CCCCC2)c1,4.47 (active)
12,CN(C)c1ccnc2sc3c(NCC(O)CO)ncnc3c12 (stereo not drawn),-0.106
13,CC1(C)CNC(=O)C=C(c2ccccc2)C1,-0.176
14,O=C(NCC1CCCO1)C(c1cccs1)N(Cc1cccs1)C(=O)c1ccc(-c2ccccc2)[nH]1 (stereo not drawn),-0.486
15,Cc1ccc(S(=O)(=O)NC(C)C(c2cccs2)N2CCN(c3ccccc3)CC2)cc1 (stereo not drawn),-0.115
16,CCC(N1CCOC1=O)S(=O)(=O)c1ccc(C)cc1 (stereo not drawn),-0.148
17,Cc1c(C(=S)Nc2ccccc2)cnn1-c1ccccc1,-0.398
18,Cn1nnnc1SCc1nnc(-c2ccc(F)cc2)o1,-0.226
19,O=C1Cc2ccccc2Sc2ccc(Cl)cc21,-0.097
20,Cc1noc(C(=O)NCc2ccccc2)c1Cl,-0.324
21,CC(=O)c1cccc(NC(=O)CN(c2cccc(F)c2)S(C)(=O)=O)c1,-0.268
22,CCOc1ccc(-c2nnc(NC(=O)CCCOc3cccc(C)c3)o2)cc1,3.62 (active)

row,Structure (SMILES),z-score
1,C=CCNC(=S)NNC(=O)c1ccc(OCCC)cc1,0.095
2,COC(=O)c1c(NC(=O)CN2CCN(S(=O)(=O)c3ccccc3)CC2)sc2c1CCC(C)C2 (stereo not drawn),-0.486
3,CCOC(=O)CC(=O)Nc1ccc(C)cc1,-0.33
4,CCc1nc2ccccc2n1Cc1ccccc1OC,-0.822
5,CC(Oc1cccc(Cl)c1)C(=O)Nc1ccc([N+](=O)[O-])cn1 (stereo not drawn),-0.576
6,Nc1nc2n(n1)C(c1cccs1)CC(c1ccc(F)cc1)N2 (stereo not drawn),6.13 (active)
7,Cn1ncc2cc(NC(=S)NC(=O)c3ccccc3)ccc21,2.21
8,CC12CC3CC(C)(C1)CC(CN1CCOCC1)(C3)C2,-0.06
9,CC(C)=CC(=O)Nc1nnc(C)s1,0.00638
10,CCSc1nnc(-c2cc3c(s2)-c2ccccc2CC3)o1,0.000914
11,C/C(=N\Nc1nc2ccccc2[nH]1)c1ccc(Cl)s1,-1.3
12,CC(C)(C)SCCNC(=O)c1ccc(NS(C)(=O)=O)cc1,-0.0865
13,C=C(C)CSc1nnc(CCNC(=O)OC(C)(C)C)o1,2.19
14,N#Cc1cnc(SCC(=O)c2ccccc2)nc1N,0.0176
15,Cc1ccc(S(=O)(=O)NC2CCCC2)cc1C,-0.157
16,CCCCCc1ccc(S(=O)(=O)NCCc2ccncc2)cc1,0.483
17,O=C(NCCc1csc(-c2cccnc2)n1)c1cccc2ccccc12,0.472
18,Cc1ccc(/C=C/C(=O)N2CCN(c3cccc(C(F)(F)F)c3)CC2)cc1,-0.0624
19,Oc1c(CN2CCc3ccccc3C2)cc(Cl)c2cccnc12,2.72
20,COc1ccc(Cn2c(C)c(C)c(C#N)c2NC(=O)Nc2cccc(Cl)c2)cc1,-0.0483
